Sampled rows, rich in hits. Any-hit rate of the full collection: about 2.4%.
D2 PAM-1: Beta-Arrestin HTS for Positive Allosteric Modulators of the Human D2 Dopamine Receptor: Potentiators | D(2) dopamine receptor (Homo sapiens), P14416 | DiscoveRx D2 beta-arrestin cells, luminescence, 90 min; 100% = 57 uM dopamine signal | potentiation, % (concentration not given with the values) | actives 0.23% (n = 360,000) | AID 624464, 2012; in the data active = potentiation above about 50%; inconclusive = mostly about 30% to 49%
Target sequence (P14416 whole entry, looked up): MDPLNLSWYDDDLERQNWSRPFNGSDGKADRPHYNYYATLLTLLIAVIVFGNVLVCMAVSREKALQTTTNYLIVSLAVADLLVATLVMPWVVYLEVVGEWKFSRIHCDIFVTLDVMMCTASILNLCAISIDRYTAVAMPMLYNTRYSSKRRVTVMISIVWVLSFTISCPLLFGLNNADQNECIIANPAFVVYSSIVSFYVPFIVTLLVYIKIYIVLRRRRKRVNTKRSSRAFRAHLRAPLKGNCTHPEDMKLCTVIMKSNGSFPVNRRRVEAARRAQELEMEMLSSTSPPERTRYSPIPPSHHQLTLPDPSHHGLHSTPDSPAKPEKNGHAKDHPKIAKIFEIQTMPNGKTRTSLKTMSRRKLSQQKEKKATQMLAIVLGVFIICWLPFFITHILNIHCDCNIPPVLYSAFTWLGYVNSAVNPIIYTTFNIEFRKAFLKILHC
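PathHunter beta-arrestin assay in DiscoveRx D2 cells. Compounds were added with an EC20 of dopamine (50 nM final) for 90 min at 37 deg C. Luminescence was read 1 h after detection reagent, with 57 uM dopamine as the EC100 control.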
D2 ag-1: Beta-Arrestin HTS for Positive Allosteric Modulators of the Human D2 Dopamine Receptor: Agonists; actives 0.084% (n = 360,000); DiscoveRx PathHunter D2 beta-arrestin, luminescence, 90 min; 100% = 57 uM dopamine signal; D(2) dopamine receptor (Homo sapiens), P14416; activation, % (test concentration not listed); in the data active = activation above about 40%; inconclusive = between about 15% and that limit
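DiscoveRx PathHunter D2 beta-arrestin cells (2,100/well) attached overnight, then compound-stimulated 90 min at 37 C in HBSS/10 mM HEPES/0.1% Tween-20 buffer; beta-galactosidase complementation read by luminescence after 1 h at ambient temperature. Dopamine 57 uM final (EC100) as control.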
D2 antag: HTS Assay for Allosteric Antagonists of the Human D2 Dopamine Receptor: Primary Screen for Antagonists; D(2) dopamine receptor (Homo sapiens), P14416; HEK293 TREx D2 cells, calcium flux, dopamine EC80; inhibition, % at 10 µM; actives 2% (n = 340,000); AID 485344, 2010; in the data active = inhibition above about 30%; inactive = below that, where a call was filed
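Read-out: kinetic calcium fluorescence (1 cycle/s) in inducible HEK293 T-REx D2 cells after an EC80 dopamine addition that followed 180 s compound preincubation. Loss of the dopamine response indicates antagonism.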
D2 PAM-2: HTS Assay for Positive Allosteric Modulators of the Human D2 Dopamine Receptor: Primary Screen for Potentiators; HEK293 T-REx D2, calcium flux, EC20 dopamine potentiation; potentiation, % at 10 µM; actives 0.34% (n = 340,000); AID 485347, 2010;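 active = potentiation over 3 SD above the plate norm, cut at about 30% in these data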
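Tetracycline-induced Hek293 Trex D2 cells, force-coupled to calcium, loaded with no-wash calcium dye. Compound added with 180 s kinetic read for agonism, then EC20 dopamine and a further 180 s read for potentiation.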
D2 ag-2: HTS Assay for Allosteric Agonists of the Human D2 Dopamine Receptor: Primary Screen for Agonists. D(2) dopamine receptor (Homo sapiens), P14416. HEK293 T-REx D2 cells, calcium flux agonist mode. activation, % at 2 µM. actives 0.53% (n = 340,000);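 active = activation over 3 SD above normal in the single-dose calcium agonist read, cut at about 30% in these data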
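Tetracycline-induced HEK293 Trex cells with D2 receptor force-coupled to calcium signaling, plated overnight at 30 C and loaded with no-wash calcium dye. Calcium flux read kinetically for 180 s after compound addition; responses flag agonists.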
Hits are given with their value; i = inactive; ? = inconclusive; nt = not tested or not shown; ! = not confirmed by another sample.

SMILES | D2 PAM-1 | D2 ag-1 | D2 antag | D2 PAM-2 | D2 ag-2
CCCC(CCC)c1nc2ccncc2[nH]1 | i | i | i | 36.2 | i
CCOc1ccc(C(c2c(O)cc(C)n(CCOC)c2=O)N2CCN(c3ccc(F)cc3)CC2)cc1 (stereo not drawn) | nt | nt | nt | i | i
Cc1ccc(Cl)c(OCC(=O)Nc2ccc3c(c2)OCCO3)c1 | i | i | i | i | i
Cc1cccc(-n2nc([N+](=O)[O-])c(=NCc3cccnc3)n2O)c1 | 68.4 | ? | i | i | i
CC1CCN(C(=O)C2COc3ccccc3C2)CC1 (stereo not drawn) | nt | nt | nt | i | i
Cc1ccc(C(=O)c2cnc3ccccc3c2-c2ccccc2)cc1 | i | i | i | 31 | i
O=c1c2ccc(Cl)cc2[nH]c(=S)n1CCCN1CCOCC1 | i | i | 33.5 | i | i
COc1ccc(Cn2c(CO)cnc2SCC(=O)NCc2ccco2)cc1 | nt | nt | nt | i | i
CCNC(=O)c1c(NC(=O)c2nc(S(=O)(=O)CC)ncc2Cl)sc2c1CCCC2 | nt | nt | nt | nt | i
OCCNCc1cc(Br)ccc1OCc1ccccc1Cl | i | i | 42 | i | i
COc1cc(CN2CCN(CCc3ccccc3)C(CCO)C2)cc(OC)c1 (stereo not drawn) | i | i | i | i | i
COc1cc(S(=O)(=O)NCCc2c(C)[nH]c3ccccc23)c(C)cc1C | nt | nt | nt | i | i
Cc1ccc(NC(=O)CSCc2c(C)noc2C)cc1C | i | i | i | i | i
CC(C)C(=O)n1nc(-c2cccnc2)nc1NCc1ccc(F)cc1 | i | i | i | 46 | i
Cc1ccc(Nc2c(-c3ccco3)nc3ccc(C)cn23)cc1 | nt | nt | nt | i | i
COc1ccc(C(=O)O)c(OC)n1 | i | i | 30 | i | i
C#Cc1ccc(CN2CCC(Oc3ccc(C(=O)NCc4ccccn4)cc3)CC2)cc1 | i | i | 36 | i | i
O=C(Cc1c(F)cccc1Cl)NC1CCN(Cc2ccccc2)CC1 | i | i | nt | nt | nt
COc1ccccc1CNC(=O)COC(=O)C1CCN(S(=O)(=O)c2ccc(C)c(C)c2)CC1 | i | i | i | 30.2 | i
CC1(C)CC(N(Cc2cccs2)C(=O)c2ccco2)CCO1 (stereo not drawn) | i | i | i | 33 | i
CCC(=O)Nc1nc2c(OC)ccc(OC)c2s1 | i | i | i | i | i
COCCN(C(=O)CCC(=O)Nc1cc(C)on1)C(C(=O)NC(C)(C)C)c1ccc(OC)cc1 (stereo not drawn) | i | i | i | i | i
Nc1ccc(C2=Nc3cccc4cccc(c34)N2)cc1 | i | ? | i | i | i
Cc1ccc(NC(=O)COc2coc(CN3CCN(Cc4ccccc4)CC3)cc2=O)cc1 | i | i | i | i | i
Cn1c(=O)c2c(nc(N3CCN(c4ccc([N+](=O)[O-])cc4)CC3)n2C)n(C)c1=O | i | i | 33.5 | i | i
SMILES | D2 PAM-1 | D2 ag-1 | D2 antag | D2 PAM-2 | D2 ag-2
CC(C)Cn1c(CCCNC(=O)c2ccc(F)cc2)nc2ccccc21 | i | i | 31 | i | i
COc1cc(C(=O)Nc2cccc(OCc3cc(=O)n4c(C)csc4n3)c2)cc(OC)c1OC | nt | nt | nt | nt | i
O=C(CSc1nc2c(c(=O)[nH]1)CN(Cc1ccc3c(c1)OCO3)CC2)Nc1ccc(F)cc1 | nt | nt | nt | i | i
CCc1ccc(Cn2ncc3c(C(=O)O)cc(C)nc32)cc1 | i | i | nt | nt | nt
CCc1ccc(-n2nc(C)c3c(C(=O)N4CCN(c5cccc(Cl)c5)CC4)cc(C)nc32)cc1 | nt | nt | nt | i | i
Nc1ccc2oc(-c3ccccc3Cl)cc(=O)c2c1O | i | i | 50.3 | i | i
Cc1ccc2oc3c(c(=O)c2c1)C(c1ccc(OCC(N)=O)cc1)N(Cc1ccc2c(c1)OCO2)C3=O (stereo not drawn) | nt | nt | nt | i | nt
COc1ccc(S(=O)(=O)NCc2ccc3c(c2)CCN3C(=O)c2ccc(C)cc2)cc1Cl | nt | nt | nt | i | i
COc1ccccc1N1CCN(C(=S)Nc2ccccc2)CC1 | i | i | 47.2 | i | i
OC(c1ccc(F)c(F)c1)c1ncc(-c2ccc(F)cc2)[nH]1 (stereo not drawn) | i | i | nt | nt | nt
Cc1c(/C=N\NC(=O)C2COc3ccc(C(C)(C)C)cc3O2)c2ccccc2n1C (stereo not drawn) | 118 | 45 | 58 | i | i
Cc1ccc(N2CC(c3nnc(Cc4ccc(F)cc4Cl)o3)CC2=O)cc1 (stereo not drawn) | nt | nt | nt | i | i
COc1ccc(S(=O)(=O)N(C)C)cc1NC(=O)c1ccc2c(c1)NC(=O)C(C)S2 (stereo not drawn) | i | i | 77 | i | i
CCc1ccc(C2(O)CC(C(F)(F)F)=NN2C(=O)Cc2ccc([N+](=O)[O-])cc2)cc1 (stereo not drawn) | i | i | 33 | i | i
Cn1c(=O)c2c(SCC(=O)N3CCCc4ccccc43)nc(C3CC3)nc2n(C)c1=O | i | i | 35 | i | i
COc1ccc(OC)c(NC(=O)C2CC(/C=C/c3ccccc3)=NO2)c1 (stereo not drawn) | i | i | i | i | 33
Clc1cccc(CN2CCN(c3nc4nonc4nc3NC3CC3)CC2)c1 | i | i | 38 | i | i
CCCc1nc2nc(C)c(NS(=O)(=O)c3ccc(CC(C)C)cc3)c(=O)n2[nH]1 | i | i | i | 32! | i
O=C(Cc1cccs1)Nc1ccc(S(=O)(=O)N2CCCCC2)cc1 | i | i | i | i | i
CCCCN1CC(COC)Oc2cccc(F)c2S1(=O)=O (stereo not drawn) | i | i | nt | nt | nt
CCN1CCCC1CNC(=O)c1cc2c(OC)c(OC)c(OC)cc2[nH]1 (stereo not drawn) | i | i | 83 | i | i
O=C(CCn1c(=O)sc2ccccc21)NCc1ccccc1 | i | i | i | i | i
CC1CCCCN1C(=O)Cn1nnc(-c2cccnc2)n1 (stereo not drawn) | i | i | 31.9 | i | i
O=C(NCc1nc2ccccc2[nH]1)C1=C[C@H](C2CC2)C[C@H](OCc2ccc(CO)cc2)O1 | i | i | 40.0 | i | i
Cc1ccc(N(C(=O)c2sc(C)nc2C)C(C(=O)NCc2ccco2)c2ccccc2)cc1 (stereo not drawn) | i | i | 43.6 | i | i
SMILES | D2 PAM-1 | D2 ag-1 | D2 antag | D2 PAM-2 | D2 ag-2
CC(C)Cc1nnc(NC(=O)CCC(=O)Nc2ccc(Cl)cc2)s1 | i | i | i | i | i
CCN(C(=O)CSc1nc(-c2ccc(C(C)C)cc2)no1)c1cccc(C)c1 | nt | nt | nt | nt | i
COc1ccc(OC)c2sc(NC(=O)C3CC3)nc12 | i | i | 65 | i | i
CCCNC(=O)c1ccc2c(=O)c(O)c(-c3ccc(F)cc3)[nH]c2c1 | i | i | nt | nt | nt
CC(=O)Nc1cc[n+](C(C)C(=O)c2ccc(Br)cc2)cc1 (stereo not drawn) | i | i | 53.9 | i | i
COc1ccc2cc(C#N)c(SCC(=O)N3CC(=O)Nc4ccccc43)nc2c1 | i | i | nt | i | nt
COc1ccc(CCNC(=O)CCn2cccc2)cc1OC | i | i | i | i | i
COCCN(C(=O)COC(=O)C12CC3CC(CC(O)(C3)C1)C2)c1c(N)n(Cc2ccccc2)c(=O)[nH]c1=O | i | i | nt | nt | nt

From PubChem BioAssay
